According to article PMC4336329 (PLoS ONE, 2015):
Among all 310,000 compounds or so, about 14,000 (4.5%) showed an effect of 50% or more. The effect is printed as a negative number. The entries come from a sample that favours strong results as a whole.

target: human ether-à-go-go-related gene (hERG) potassium channel (human, UniProt Q12809); test: primary screen, population patch clamp on CHO cells stably expressing hERG; higher = less effect of the substance
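Note: peak tail current of the secondary pulse compared with the same well before compound.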

Chain of human ether-à-go-go-related gene (hERG) potassium channel (Q12809 whole entry, looked up): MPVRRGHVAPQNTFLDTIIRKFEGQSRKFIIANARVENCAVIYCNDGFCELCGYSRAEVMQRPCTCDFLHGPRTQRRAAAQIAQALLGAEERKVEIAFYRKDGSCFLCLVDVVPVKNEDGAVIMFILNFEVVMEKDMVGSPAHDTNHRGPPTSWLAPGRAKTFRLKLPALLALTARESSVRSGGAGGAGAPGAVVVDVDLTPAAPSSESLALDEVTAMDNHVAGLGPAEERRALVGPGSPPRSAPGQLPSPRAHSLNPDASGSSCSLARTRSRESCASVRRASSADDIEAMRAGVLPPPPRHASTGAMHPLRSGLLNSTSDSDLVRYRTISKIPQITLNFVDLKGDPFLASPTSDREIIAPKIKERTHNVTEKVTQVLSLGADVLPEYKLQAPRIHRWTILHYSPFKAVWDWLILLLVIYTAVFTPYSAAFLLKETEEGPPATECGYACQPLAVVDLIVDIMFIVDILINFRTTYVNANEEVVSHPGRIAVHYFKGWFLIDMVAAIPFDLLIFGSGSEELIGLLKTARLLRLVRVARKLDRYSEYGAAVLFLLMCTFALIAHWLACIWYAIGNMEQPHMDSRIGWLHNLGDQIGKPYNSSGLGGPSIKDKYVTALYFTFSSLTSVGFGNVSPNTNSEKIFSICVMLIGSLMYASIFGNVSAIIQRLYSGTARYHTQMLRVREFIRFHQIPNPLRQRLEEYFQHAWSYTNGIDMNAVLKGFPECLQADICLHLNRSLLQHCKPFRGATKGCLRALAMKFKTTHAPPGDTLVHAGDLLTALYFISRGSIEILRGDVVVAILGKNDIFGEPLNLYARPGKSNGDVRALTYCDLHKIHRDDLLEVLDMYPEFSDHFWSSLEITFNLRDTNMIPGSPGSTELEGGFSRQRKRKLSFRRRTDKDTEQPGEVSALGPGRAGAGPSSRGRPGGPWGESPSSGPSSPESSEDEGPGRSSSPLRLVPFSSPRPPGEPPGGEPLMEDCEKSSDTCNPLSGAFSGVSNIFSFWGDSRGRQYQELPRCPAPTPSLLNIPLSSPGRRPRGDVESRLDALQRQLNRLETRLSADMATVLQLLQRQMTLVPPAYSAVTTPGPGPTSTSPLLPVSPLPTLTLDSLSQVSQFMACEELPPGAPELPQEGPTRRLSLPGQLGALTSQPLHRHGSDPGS

Going from `COC(=O)C1=C(N)N(c2ccccc2C(F)(F)F)C2=C(C(=O)CCC2)C1c1ccc2c(c1)OCO2` (stereo not shown) to `COc1ccccc1NC(=O)Cn1c(=O)oc2cc(S(=O)(=O)N3CCCC3)ccc21`, the “hERG current change (%, negative = inhibition) at 10uM” value falls from 20.5% to 16.6%.

Going from `CC(C)(C)c1nc2scc(-c3ccc(Br)cc3)c2c(=O)o1` to `O=C(Nc1nc(-c2ccc(F)cc2)cs1)c1cccc(N2C(=O)CCC2=O)c1`, the “hERG current change (%, negative = inhibition) at 10uM” value rises from 7.26% to 9.67%.

First: Cc1cc(C(=O)Nc2nnc(C3CCCCC3)s2)cs1
Second: O=C(CSc1nnc(Nc2ccccc2)s1)NCC1CCCO1 (stereo not shown)
The “hERG current change (%, negative = inhibition) at 10uM” value of the first is lower: -5.46% for the first, -1.51% for the second.

Going from `COc1ccc(CCN(Cc2cccs2)S(=O)(=O)c2ccc(S(=O)(=O)N(C)C3CCCCC3)cc2)cc1OC` to `CCOC(=O)N1CCc2c(sc(NC(=O)Cc3ccccc3)c2C(=O)c2ccc(OC)cc2)C1`, the “hERG current change (%, negative = inhibition) at 10uM” value rises from 2.56% to 13.7%.

Compared with `COc1cc(NC(=O)CCc2nnc3ccc(N4CCCC4)nn23)cc(OC)c1OC`, `COc1ccc(CNc2ncnc3cc(OC)c(OC)cc23)cc1` is lower in “hERG current change (%, negative = inhibition) at 10uM” value: 6.49% for the first, -3.69% for the second.

First: Cn1cc(/C=C(\NC(=O)c2ccccc2Cl)C(=O)NCCN2CCOCC2)c2ccccc21
Second: Cn1cc(/C=C(\NC(=O)c2ccccc2Cl)C(=O)NCCCn2ccnc2)c2ccccc21
The “hERG current change (%, negative = inhibition) at 10uM” value of the first is lower: -30% for the first, 8.3% for the second.

Compared with `O=C(CCC1CC(=O)Nc2ccccc21)NCc1ccc(F)cc1` (stereo not shown), `CCc1ccc(N2CC(O)=C(c3nc4ccccc4c(=O)[nH]3)C2=N)cc1` is higher in “hERG current change (%, negative = inhibition) at 10uM” value: -17.6% for the first, 2.98% for the second.

First: COc1ccc(C)cc1S(=O)(=O)N1CCCC(C(=O)NC2CC2)C1 (stereo not shown)
Second: Cc1ccc(C(=O)OCC(=O)N(C)C2CCS(=O)(=O)C2)cc1S(=O)(=O)N1CCCCC1 (stereo not shown)
The “hERG current change (%, negative = inhibition) at 10uM” value of the first is higher: -0.49% for the first, -16.5% for the second.

Compared with `O=C(NCc1ccccc1)C1CC(=O)N(C2CCCCC2)C1` (stereo not shown), `O=C(NCCc1ccccc1)C1CCN(S(=O)(=O)N2CCC3(CC2)OCCO3)CC1` is lower in “hERG current change (%, negative = inhibition) at 10uM” value: 17.8% for the first, -0.566% for the second.

Compared with `O=C(NCC(=O)N1CCN(S(=O)(=O)c2ccccc2F)CC1)c1ccc2ccccc2c1`, `O=C(NCC(=O)N1CCN(S(=O)(=O)c2ccccc2)CC1)c1ccc2ccccc2c1` is lower in “hERG current change (%, negative = inhibition) at 10uM” value: -12.2% for the first, -53.5% for the second.

Going from `Cc1cccc(C(=O)NCC(=O)N2CCC2)c1` to `Cc1ccc(S(=O)(=O)N2CCCN(C(=O)CNC(=O)c3cccc(C)c3)CC2)cc1`, the “hERG current change (%, negative = inhibition) at 10uM” value falls from 2.59% to -54.3%.

First: Cc1cccc(C(=O)NCC(=O)N2CCN(S(=O)(=O)c3ccccc3)CC2)c1
Second: Cc1ccc(C)c(S(=O)(=O)N2CCN(C(=O)CNC(=O)c3ccc4ccccc4c3)CC2)c1
The “hERG current change (%, negative = inhibition) at 10uM” value of the first is higher: -10.8% for the first, -28.1% for the second.

Going from `CCOC(=O)C1CCN(c2cc3c(cc2NC(=O)c2ccccc2Cl)n(C)c(=O)n3C)CC1` to `CCOC(=O)C1CCN(Cc2ccc(O)c(OC)c2)CC1`, the “hERG current change (%, negative = inhibition) at 10uM” value rises from -48.8% to -13.7%.

Compared with `CCN(C(=O)c1ccc(S(=O)(=O)N2CCC(C)CC2)cc1)C1CCS(=O)(=O)C1` (stereo not shown), `CCCCN(C(=O)c1ccc(S(=O)(=O)N2CCC(C)CC2)cc1)C1CCS(=O)(=O)C1` (stereo not shown) is lower in “hERG current change (%, negative = inhibition) at 10uM” value: 7.87% for the first, -53.2% for the second.

Compared with `CCCCN(C(=O)c1ccc(S(=O)(=O)N2CCCC2)cc1)C1CCS(=O)(=O)C1` (stereo not shown), `CCCCN(C(=O)c1cccc(S(=O)(=O)N2CCCCC2)c1)C1CCS(=O)(=O)C1` (stereo not shown) is lower in “hERG current change (%, negative = inhibition) at 10uM” value: -0.0452% for the first, -52.1% for the second.

Going from `CCN(C(=O)COC(=O)c1ccc(C)c(S(=O)(=O)N2CCOCC2)c1)C1CCS(=O)(=O)C1` (stereo not shown) to `CCN(C(=O)COC(=O)c1ccc(C)c(S(=O)(=O)N2CCCCC2)c1)C1CCS(=O)(=O)C1` (stereo not shown), the “hERG current change (%, negative = inhibition) at 10uM” value falls from 1.32% to -66.5%.

First: CN(C(=O)c1cccc(S(=O)(=O)N2CCCCC2)c1)C1CCS(=O)(=O)C1 (stereo not shown)
Second: CC(C)CN(C(=O)c1cccc(S(=O)(=O)N2CCCCC2)c1)C1CCS(=O)(=O)C1 (stereo not shown)
The “hERG current change (%, negative = inhibition) at 10uM” value of the first is higher: 2.39% for the first, 0.956% for the second.

Going from `NS(=O)(=O)c1cc(C(=O)OCC(=O)Nc2ccccc2[N+](=O)[O-])ccc1Cl` to `CSc1ccc(S(=O)(=O)NCC(=O)OCC(=O)N2CCCCC2C)cc1[N+](=O)[O-]` (stereo not shown), the “hERG current change (%, negative = inhibition) at 10uM” value rises from -6.13% to 4.74%.

Going from `O=C1Nc2ccccc2N(O)N1c1ccc(S(=O)(=O)N2CCCCCC2)cc1` to `CCC(=O)c1ccc(OCC(=O)OCC(=O)N2c3ccccc3NC(=O)C2(C)C)cc1`, the “hERG current change (%, negative = inhibition) at 10uM” value rises from 1.75% to 2.82%.

Compared with `N#C/C(=C\c1ccc(-c2ccc(C(=O)O)cc2)o1)C(=O)Nc1ccc(F)cc1`, `NC(=O)C(c1ccccc1)c1ccc(C(=O)c2ccccc2)cc1` (stereo not shown) is lower in “hERG current change (%, negative = inhibition) at 10uM” value: 25.6% for the first, 3.08% for the second.

First: CCCOc1cccc(C(=O)N2CCN(C(=O)C3CCCO3)CC2)c1 (stereo not shown)
Second: CCOC(=O)N1CCc2c(sc(NC(=O)CN3CCOCC3)c2C(=O)Nc2ccccc2)C1
The “hERG current change (%, negative = inhibition) at 10uM” value of the first is higher: 7.15% for the first, -68.8% for the second.

First: CC(C)c1ccc(N(CC(=O)NCC2CCCO2)C(=O)Cn2nnc(-c3cccs3)n2)cc1 (stereo not shown)
Second: COc1ccccc1C(=O)N/C(=C\c1ccc(Br)cc1)C(=O)NCCCO
The “hERG current change (%, negative = inhibition) at 10uM” value of the first is lower: -42.5% for the first, -34.3% for the second.

Compared with `NC(=O)NOCc1ncc(C(F)(F)F)cc1Cl`, `COc1ccc(NC(=O)Nc2ncn(Cc3cccc(C(F)(F)F)c3)n2)cc1OC` is lower in “hERG current change (%, negative = inhibition) at 10uM” value: 10.4% for the first, -32.5% for the second.

Going from `CN(C)CCOc1nc(-c2ccccc2)nc2c1oc1ccccc12` to `CCc1nc(OCCN(C)C)c2oc3ccccc3c2n1`, the “hERG current change (%, negative = inhibition) at 10uM” value rises from -44.7% to -4.1%.

Compared with `CCN(CC)CCOc1ncnc2c1oc1ccccc12`, `CCN(CC)CCOc1nc(C)nc2c1oc1ccccc12.Cl` is lower in “hERG current change (%, negative = inhibition) at 10uM” value: -39.1% for the first, -64.6% for the second.

Going from `CCc1nc(N(CC)CC)c2oc3ccccc3c2n1.Cl` to `CCc1nc(OCCN(CC)CC)c2oc3ccccc3c2n1.Cl`, the “hERG current change (%, negative = inhibition) at 10uM” value falls from -21.1% to -58.9%.

Compared with `CCCCCC(=O)Nc1ccccc1N1CCN(c2ccccc2)CC1`, `CCN1C(=O)C2(C(C(=O)c3ccc(C)o3)=C(O)C(=O)N2CCCN2CCOCC2)c2ccccc21` (stereo not shown) is higher in “hERG current change (%, negative = inhibition) at 10uM” value: -0.752% for the first, 0.0517% for the second.

First: COC(=O)Cc1ccc(O)c(N)c1
Second: COc1cc2ccccc2cc1C(=O)NNC(=O)c1ccccc1O
The “hERG current change (%, negative = inhibition) at 10uM” value of the first is higher: 9.82% for the first, 7.31% for the second.

Compared with `CCn1cc(/C=C(\NC(=O)c2ccccc2OC)C(=O)NCCCn2ccnc2)c2ccccc21`, `COc1ccccc1C(=O)N/C(=C\c1cn(C)c2ccccc12)C(=O)NCCCn1ccnc1` is higher in “hERG current change (%, negative = inhibition) at 10uM” value: -19.2% for the first, 3.22% for the second.

Going from `C=CCNC(=O)/C(=C/c1ccc(Br)cc1)NC(=O)c1ccccc1OC` to `C=CCNC(=O)/C(=C\c1ccc(Br)cc1)NC(=O)c1ccccc1OC`, the “hERG current change (%, negative = inhibition) at 10uM” value falls from -45.9% to -51.8%.

First: O=C(NCCCn1ccnc1)/C(=C\c1cccnc1)NC(=O)c1ccccc1Br
Second: O=C(NCCCn1ccnc1)/C(=C\c1cccnc1)NC(=O)c1ccccc1F
The “hERG current change (%, negative = inhibition) at 10uM” value of the first is higher: 5.24% for the first, -17.7% for the second.

Compared with `CCn1cc(/C=C(\NC(=O)c2ccccc2F)C(=O)NCCCn2ccnc2)c2ccccc21`, `O=C(NCCCn1ccnc1)/C(=C\c1ccc(Br)cc1)NC(=O)c1ccccc1F` is lower in “hERG current change (%, negative = inhibition) at 10uM” value: -69% for the first, -74.3% for the second.

Going from `COc1ccccc1C(=O)N/C(=C/c1ccc(Br)cc1)C(=O)NCC(=O)O` to `COc1ccccc1C(=O)N/C(=C/c1ccc(Br)cc1)C(=O)NCCCn1ccnc1`, the “hERG current change (%, negative = inhibition) at 10uM” value falls from -8.44% to -87%.

Going from `COC(=O)c1cnn(-c2ccc(Cl)cc2)c1/C=N/NC(N)=S` to `COc1cc2ncnc(NCc3ccc(Cl)cc3)c2cc1OC`, the “hERG current change (%, negative = inhibition) at 10uM” value falls from 7.44% to -31.2%.

Compared with `O=C(Nc1cccc(-c2csc(Nc3cccc(C(F)(F)F)c3)n2)c1)c1cc([N+](=O)[O-])cc(C(F)(F)F)c1`, `O=C(CNC(=O)c1ccco1)OC(C(=O)c1ccccc1)c1ccccc1` (stereo not shown) is lower in “hERG current change (%, negative = inhibition) at 10uM” value: 5.05% for the first, 0.438% for the second.

Going from `CC(C)Oc1ccc(CNCCC2(C(C)C)CCOC(C)(C)C2)cc1` (stereo not shown) to `COc1cc2ncnc(NCc3ccc(C)cc3)c2cc1OC`, the “hERG current change (%, negative = inhibition) at 10uM” value rises from -45.4% to -0.937%.

Compared with `CC(C)N1CCC(N2CCN(CC#Cc3ccccc3)CC2CCO)CC1` (stereo not shown), `CCOC(=O)N1CCc2c(sc(NC(=O)CN3CCN(C)CC3)c2C(=O)Nc2ccccc2)C1` is lower in “hERG current change (%, negative = inhibition) at 10uM” value: 0.615% for the first, -77.2% for the second.

Compared with `CCOc1ccc(Nc2oc(Cc3ccccc3)nc2C#N)cc1`, `COc1cccc(CNc2ncnc3cc(OC)c(OC)cc23)c1` is lower in “hERG current change (%, negative = inhibition) at 10uM” value: -1.96% for the first, -11.6% for the second.

First: CCCCOc1cc(CC2CNC(=O)N2)ccc1OC (stereo not shown)
Second: COc1cc2ncnc(NCc3ccc(F)cc3)c2cc1OC
The “hERG current change (%, negative = inhibition) at 10uM” value of the first is higher: -2.83% for the first, -52.5% for the second.

Going from `CCOC(=O)c1c(NC(=O)CN2CCCCC2)sc2c1CCN(C(=O)OCC)C2` to `CCOC(=O)c1c(NC(=S)N2CCOCC2)sc2c1CCN(C(=O)OCC)C2`, the “hERG current change (%, negative = inhibition) at 10uM” value rises from -10.9% to -1.31%.

First: CCOC(=O)N1CCc2c(sc(NC(=O)CN3CCOCC3)c2C#N)C1
Second: O=C(CSc1nccc(=O)[nH]1)N1CCOCC1
The “hERG current change (%, negative = inhibition) at 10uM” value of the first is lower: -1.09% for the first, 3.03% for the second.

First: COc1cc(SC)ccc1C(=O)OCc1nc2ccsc2c(=O)[nH]1
Second: COc1cccc2c(=O)c3c([nH]c12)OC(C)(C)C3
The “hERG current change (%, negative = inhibition) at 10uM” value of the first is lower: -30.6% for the first, 13% for the second.

`COc1cc2ncnc(NCc3cccc(Cl)c3)c2cc1OC` was tested, and the “hERG current change (%, negative = inhibition) at 10uM” value was -63.9%.
